# Active and inactive are the calls of the source.
# Experiments:
# [1] = system: PRMT1 (protein arginine N-methyltransferase 1); assay: PRMT1 binders on small-molecule microarrays, primary screen, biochemical, small-molecule microarray, 635 nm fluorescence (AID 1088); conditions: small-molecule microarray binding, higher = more signal;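 further: binding of Prmt1 protein to compounds spotted on small-molecule microarray slides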
# [2] = yeast growth modulation, basal conditions, primary screen, YJM789 clinical isolate, OD600, 24 h (AID 1089);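 further: growth of clinical yeast isolate S. cerevisiae YJM 789 seeded 1000 cells per well; test concentration not given here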; conditions: S. cerevisiae YJM789 growth, higher = more signal, called active from +8 up or from −8 down
# [3] = fission yeast growth modulation, primary screen, strain 972, OD600, 24 h, no modulator (AID 1090);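 further: basal condition with compound alone and no growth modifier present; test concentration not given here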; conditions: S. pombe 972 growth, higher = more signal, called active from +8 up or from −8 down
# [4] = S. cerevisiae growth modulation with rapamycin, primary screen, strain BY4716, OD600, 96 h (AID 1091); conditions: higher = more signal, called active from +8 up or from −8 down; further: test concentration not given here
# [5] = biological target: Torsin-1A-interacting protein 2 (Homo sapiens) (UniProt Q8NFQ8); assay: LULL1 binders on small-molecule microarray, primary screen, cell lysate, human LULL1 lysate, 635/667 nm fluorescence (AID 1092); conditions: hLULL1 lysate binding, 635 nm fluorescence, higher = more signal;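 further: probe is lysate of COS7 cells overexpressing human LULL1; score merges per-feature 667 nm fluorescence with signal-to-noise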
# Torsin-1A-interacting protein 2 (Homo sapiens), sequence (Q8NFQ8 whole entry, looked up): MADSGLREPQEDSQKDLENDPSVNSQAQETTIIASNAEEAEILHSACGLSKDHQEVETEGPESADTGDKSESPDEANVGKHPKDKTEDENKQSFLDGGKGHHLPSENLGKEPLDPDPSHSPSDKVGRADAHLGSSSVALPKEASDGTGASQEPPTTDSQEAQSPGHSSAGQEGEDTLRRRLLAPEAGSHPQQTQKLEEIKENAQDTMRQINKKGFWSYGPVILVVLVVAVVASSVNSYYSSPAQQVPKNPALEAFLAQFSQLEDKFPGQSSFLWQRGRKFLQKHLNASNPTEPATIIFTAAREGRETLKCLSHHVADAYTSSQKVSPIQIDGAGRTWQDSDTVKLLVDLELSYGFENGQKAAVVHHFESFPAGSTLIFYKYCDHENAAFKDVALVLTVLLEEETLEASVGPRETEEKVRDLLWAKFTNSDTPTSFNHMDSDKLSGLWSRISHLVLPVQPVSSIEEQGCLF
# [6] = E. coli growth modulation, two-sided OD650, primary screen, E. coli filamentation project, strain DRC41, 24 h (AID 1093); conditions: OD650, 24 h, higher = more signal, called active from +8 up or from −8 down;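 further: MC1000 strain lacking acrAB efflux and sulA so SOS filamentation is blocked; test concentration not given here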
# [7] = small-molecule microarray binders of probe aLefty2, primary screen, biochemical, biotinylated probe, 635/667 nm fluorescence (AID 1094); conditions: higher = more signal;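 further: score merges spot fluorescence near 667 nm with spot signal-to-noise ratio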
# [8] = system: Noggin (protein binding on small-molecule microarray); assay: Noggin binders on small-molecule microarray, primary screen, biochemical, 635/667 nm fluorescence (AID 1095); conditions: 635 nm fluorescence, higher = more signal;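 further: score merges 667 nm feature fluorescence with signal to noise over triplicate slides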
# [9] = biological target: Neurogenic locus notch homolog protein 3 (Homo sapiens) (UniProt Q9UM47); assay: NOTCH3 binders on small-molecule microarray, primary screen, biochemical, 635/667 nm fluorescence (AID 1096); conditions: NOTCH3 binding, 635 nm fluorescence, higher = more signal
# Neurogenic locus notch homolog protein 3 (Homo sapiens), sequence (Q9UM47 whole entry, looked up): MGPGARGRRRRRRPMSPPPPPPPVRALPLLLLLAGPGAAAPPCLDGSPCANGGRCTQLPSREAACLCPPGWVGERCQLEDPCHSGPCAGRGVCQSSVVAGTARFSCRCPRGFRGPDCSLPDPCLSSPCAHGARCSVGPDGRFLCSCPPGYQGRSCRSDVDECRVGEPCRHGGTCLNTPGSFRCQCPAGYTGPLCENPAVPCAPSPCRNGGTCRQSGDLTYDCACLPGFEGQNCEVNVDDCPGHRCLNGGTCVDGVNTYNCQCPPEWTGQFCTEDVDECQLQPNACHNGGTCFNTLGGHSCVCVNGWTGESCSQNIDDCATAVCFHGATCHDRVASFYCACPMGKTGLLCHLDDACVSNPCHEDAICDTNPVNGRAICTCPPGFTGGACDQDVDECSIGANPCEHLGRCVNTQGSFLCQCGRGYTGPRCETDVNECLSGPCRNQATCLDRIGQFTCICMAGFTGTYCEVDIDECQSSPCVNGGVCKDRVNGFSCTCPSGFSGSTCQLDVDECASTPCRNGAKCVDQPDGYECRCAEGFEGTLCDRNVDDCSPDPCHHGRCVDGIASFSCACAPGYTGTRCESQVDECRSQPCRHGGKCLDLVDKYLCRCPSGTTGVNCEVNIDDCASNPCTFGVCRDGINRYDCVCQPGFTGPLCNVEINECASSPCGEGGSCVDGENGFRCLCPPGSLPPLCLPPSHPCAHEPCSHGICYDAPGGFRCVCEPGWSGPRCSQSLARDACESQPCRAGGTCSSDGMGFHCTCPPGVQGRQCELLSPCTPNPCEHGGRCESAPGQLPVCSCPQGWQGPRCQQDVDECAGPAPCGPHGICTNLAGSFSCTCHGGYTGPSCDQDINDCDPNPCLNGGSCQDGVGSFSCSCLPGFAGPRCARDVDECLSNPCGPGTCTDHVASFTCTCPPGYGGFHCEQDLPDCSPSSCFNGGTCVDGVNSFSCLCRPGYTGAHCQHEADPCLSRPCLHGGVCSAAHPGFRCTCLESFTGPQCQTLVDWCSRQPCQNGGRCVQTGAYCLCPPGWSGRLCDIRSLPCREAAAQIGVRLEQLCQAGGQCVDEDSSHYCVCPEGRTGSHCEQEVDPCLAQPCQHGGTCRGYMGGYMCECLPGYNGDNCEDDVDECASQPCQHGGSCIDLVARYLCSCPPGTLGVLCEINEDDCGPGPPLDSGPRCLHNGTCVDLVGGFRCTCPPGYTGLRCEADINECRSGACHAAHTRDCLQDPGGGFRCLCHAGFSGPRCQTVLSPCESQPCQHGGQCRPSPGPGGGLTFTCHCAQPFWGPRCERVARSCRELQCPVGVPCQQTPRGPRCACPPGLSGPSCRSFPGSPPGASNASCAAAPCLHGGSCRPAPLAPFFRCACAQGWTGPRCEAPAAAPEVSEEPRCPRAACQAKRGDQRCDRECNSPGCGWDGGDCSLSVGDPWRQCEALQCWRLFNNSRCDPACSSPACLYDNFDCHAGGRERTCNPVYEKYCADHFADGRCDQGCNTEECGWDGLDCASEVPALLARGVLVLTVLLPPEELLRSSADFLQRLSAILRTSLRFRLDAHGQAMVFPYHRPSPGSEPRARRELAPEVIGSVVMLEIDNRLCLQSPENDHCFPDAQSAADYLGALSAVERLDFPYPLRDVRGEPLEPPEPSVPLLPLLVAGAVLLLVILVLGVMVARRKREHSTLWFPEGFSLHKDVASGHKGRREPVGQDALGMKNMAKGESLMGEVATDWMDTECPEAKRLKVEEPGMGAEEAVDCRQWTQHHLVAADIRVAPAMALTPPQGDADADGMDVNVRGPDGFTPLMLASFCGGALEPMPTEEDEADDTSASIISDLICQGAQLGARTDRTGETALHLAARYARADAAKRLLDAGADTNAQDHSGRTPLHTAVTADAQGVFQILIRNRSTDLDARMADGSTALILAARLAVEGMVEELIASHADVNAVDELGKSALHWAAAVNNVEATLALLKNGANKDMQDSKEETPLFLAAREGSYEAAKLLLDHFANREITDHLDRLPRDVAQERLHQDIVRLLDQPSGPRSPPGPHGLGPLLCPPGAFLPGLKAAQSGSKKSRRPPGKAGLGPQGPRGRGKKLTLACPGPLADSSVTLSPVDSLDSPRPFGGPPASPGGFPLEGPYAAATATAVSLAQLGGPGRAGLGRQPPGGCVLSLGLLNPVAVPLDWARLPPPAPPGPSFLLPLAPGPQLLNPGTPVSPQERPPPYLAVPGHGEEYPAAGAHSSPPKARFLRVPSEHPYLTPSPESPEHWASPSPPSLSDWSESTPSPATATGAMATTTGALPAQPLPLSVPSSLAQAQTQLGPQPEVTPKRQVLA
# [10] = small-molecule microarray binders of probe aEGFR, primary screen, biochemical, biotinylated probe, 635/667 nm fluorescence (AID 1097); conditions: higher = more signal;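 further: probe is a biotinylated anti-EGFR antibody binding compounds printed on slides; score combines fluorescence near 667 nm and signal to noise of each spot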
# [11] = system: Plasmodium falciparum Sir2 (PF13_0152, Sir2A); assay: pfSir2 binders on small-molecule microarrays, primary screen, biochemical, small-molecule microarray, 635 nm fluorescence (AID 1098); conditions: small-molecule microarray binding, fluorescence 635 nm; higher = more signal;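 further: score merges spot fluorescence intensity with its signal-to-noise ratio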
# [12] = small-molecule microarray binders of probe aDKK1, primary screen, biochemical, biotinylated probe, 635/667 nm fluorescence (AID 1099); conditions: higher = more signal;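 further: score merges 667nm spot fluorescence with signal to noise across triplicate slides; reference of the scale not given here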
# [13] = small-molecule microarray binders of probe aCHRDL2, primary screen, biochemical, biotinylated probe, 635/667 nm fluorescence (AID 1100); conditions: higher = more signal
# [14] = splicing luciferase reporter signal modulators, primary screen, spliceosome inhibition project, cell-based, HEK293, splice +/- reporter (AID 1101); conditions: luminescence, 24 h, higher = more signal, called active from +8 up or from −8 down;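 further: HEK293 cells carrying a splicing-competent luciferase reporter gene; test concentration not given here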
# [15] = biological target: Fibroblast growth factor 10 (Homo sapiens) (UniProt O15520); assay: FGF10 binders on small-molecule microarrays, primary screen, biochemical, small-molecule microarray, 635 nm fluorescence (AID 1102); conditions: FGF10 binding, fluorescence 635 nm, higher = more signal
# Fibroblast growth factor 10 (Homo sapiens), sequence (O15520 whole entry, looked up): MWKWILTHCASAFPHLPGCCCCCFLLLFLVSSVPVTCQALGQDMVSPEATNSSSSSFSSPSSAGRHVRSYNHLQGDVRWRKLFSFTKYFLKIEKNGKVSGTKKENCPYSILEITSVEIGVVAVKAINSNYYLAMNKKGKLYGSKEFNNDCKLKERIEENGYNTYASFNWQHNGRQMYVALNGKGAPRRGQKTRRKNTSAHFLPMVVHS
# [16] = system: glycogen synthase kinase-3 (GSK3A per assay name; protocol says GSK3B); assay: GSK3 binders on small-molecule microarrays, primary screen, biochemical, small-molecule microarray, 635 nm fluorescence, GSK3A (AID 1103); conditions: small-molecule microarray binding, fluorescence 635 nm; higher = more signal; further: the record names both GSK3A and GSK3B
# [17] = biological target: Epidermal growth factor receptor (Homo sapiens) (UniProt P00533); assay: EGFR binders on small-molecule microarrays, primary screen, biochemical, small-molecule microarray, 635 nm fluorescence (AID 1104); conditions: EGFR binding, higher = more signal;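 further: score merges 667 nm emission intensity with spot signal to noise over triplicate slides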
# Epidermal growth factor receptor (Homo sapiens), sequence (P00533 whole entry, looked up): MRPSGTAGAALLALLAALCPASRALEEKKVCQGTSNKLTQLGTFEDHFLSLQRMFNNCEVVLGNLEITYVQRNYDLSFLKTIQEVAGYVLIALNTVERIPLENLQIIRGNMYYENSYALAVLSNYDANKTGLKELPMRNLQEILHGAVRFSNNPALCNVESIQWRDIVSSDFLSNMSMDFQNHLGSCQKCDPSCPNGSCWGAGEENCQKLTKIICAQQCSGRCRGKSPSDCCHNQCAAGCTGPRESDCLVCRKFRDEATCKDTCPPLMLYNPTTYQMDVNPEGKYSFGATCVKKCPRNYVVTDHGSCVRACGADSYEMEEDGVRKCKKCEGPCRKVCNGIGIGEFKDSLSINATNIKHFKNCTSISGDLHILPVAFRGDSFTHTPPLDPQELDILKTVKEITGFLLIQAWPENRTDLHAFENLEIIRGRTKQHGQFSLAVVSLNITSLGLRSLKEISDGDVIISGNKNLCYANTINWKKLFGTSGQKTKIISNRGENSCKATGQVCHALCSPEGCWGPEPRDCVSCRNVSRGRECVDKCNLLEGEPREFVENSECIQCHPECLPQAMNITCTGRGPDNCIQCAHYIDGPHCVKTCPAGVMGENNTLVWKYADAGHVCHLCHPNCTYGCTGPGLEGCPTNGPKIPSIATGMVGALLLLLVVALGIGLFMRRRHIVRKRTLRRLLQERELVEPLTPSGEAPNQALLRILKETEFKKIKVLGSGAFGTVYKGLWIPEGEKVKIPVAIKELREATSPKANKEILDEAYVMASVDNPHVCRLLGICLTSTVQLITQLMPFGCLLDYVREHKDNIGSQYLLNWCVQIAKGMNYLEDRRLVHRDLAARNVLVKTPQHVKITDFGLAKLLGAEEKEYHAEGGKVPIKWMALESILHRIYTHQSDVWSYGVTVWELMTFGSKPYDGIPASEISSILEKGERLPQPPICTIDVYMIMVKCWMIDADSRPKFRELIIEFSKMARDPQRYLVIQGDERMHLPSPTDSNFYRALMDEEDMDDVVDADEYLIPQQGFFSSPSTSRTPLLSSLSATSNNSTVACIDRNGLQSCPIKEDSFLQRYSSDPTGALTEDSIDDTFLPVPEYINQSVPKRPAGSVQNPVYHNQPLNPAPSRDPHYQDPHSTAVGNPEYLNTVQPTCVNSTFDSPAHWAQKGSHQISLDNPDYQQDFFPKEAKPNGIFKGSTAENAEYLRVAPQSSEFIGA
# [18] = biological target: Follistatin-related protein 3 (Homo sapiens) (UniProt O95633); assay: FSTL3 binders on small-molecule microarrays, primary screen, biochemical, small-molecule microarray, 635 nm fluorescence (AID 1105); conditions: FSTL3 binding, higher = more signal;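 further: score merges emission near 667 nm and signal to noise per printed spot across three slides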
# Follistatin-related protein 3 (Homo sapiens), sequence (O95633 whole entry, looked up): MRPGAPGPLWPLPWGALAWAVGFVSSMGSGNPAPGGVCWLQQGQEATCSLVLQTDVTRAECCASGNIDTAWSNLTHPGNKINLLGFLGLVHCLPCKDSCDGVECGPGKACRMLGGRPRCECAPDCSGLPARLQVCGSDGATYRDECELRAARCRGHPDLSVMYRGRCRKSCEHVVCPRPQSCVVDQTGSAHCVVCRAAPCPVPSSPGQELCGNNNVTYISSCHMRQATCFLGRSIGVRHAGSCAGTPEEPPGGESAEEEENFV
# [19] = biological target: Dickkopf-related protein 1 (Homo sapiens) (UniProt O94907); assay: DKK1 binders on small-molecule microarrays, primary screen, biochemical, small-molecule microarray, 635 nm fluorescence scan (AID 1106); conditions: DKK1 binding, higher = more signal;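 further: score merges emission near 667 nm with signal to noise over three replicate slides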
# Dickkopf-related protein 1 (Homo sapiens), sequence (O94907 whole entry, looked up): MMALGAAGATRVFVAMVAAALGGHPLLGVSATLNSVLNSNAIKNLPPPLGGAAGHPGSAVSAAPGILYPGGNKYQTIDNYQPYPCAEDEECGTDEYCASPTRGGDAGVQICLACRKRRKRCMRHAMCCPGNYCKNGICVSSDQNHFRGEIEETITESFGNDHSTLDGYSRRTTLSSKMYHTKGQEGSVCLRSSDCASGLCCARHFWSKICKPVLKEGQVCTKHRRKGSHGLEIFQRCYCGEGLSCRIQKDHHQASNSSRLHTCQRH
# [20] = system: Inhibin beta A chain (activin A); assay: INHBA (activin A) binders on microarrays, primary screen, biochemical, small-molecule microarray, 635 nm fluorescence scan (AID 1107); conditions: small-molecule microarray binding, higher = more signal;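 further: mouse activin A protein probed at 4.33 µg/mL on printed slides; score merges bound-protein fluorescence near 667 nm with spot signal-to-noise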
SMILES,composite z-score [1],z-score [2],z-score [3],z-score [4],composite z-score [5],z-score [6],composite z-score [7],composite z-score [8],composite z-score [9],composite z-score [10],composite z-score [11],composite z-score [12],composite z-score [13],z-score [14],composite z-score [15],composite z-score [16],composite z-score [17],composite z-score [18],composite z-score [19],composite z-score [20]
NCCCC[C@@H]1NC(=O)[C@H]2C[C@@H](C(=O)O)[C@@H](c3cccc(OCCO)c3)N2C1=O,1.53,1.42 (inactive),-1.66 (inactive),-0.503 (inactive),3.33,-1.31 (inactive),0.781,1.85,1.02,0.703,1.61,1.21,0.752,-0.615 (inactive),1.51,1.35,1.53,1.53,1.62,1.03
O=C1C2C=CC(C(O)c3ccc([N+](=O)[O-])cc3)N(Nc3ccccc3)C2C(=O)N1c1ccccc1 (stereo not given),0.44,-0.247 (inactive),0.485 (inactive),0.495 (inactive),2.68,-0.8 (inactive),-0.0469,-0.456,1.03,-0.0509,1.32,0.3,0.585,4.07 (inactive),0.466,0.273,-0.0215,0.481,-0.521,0.87
CCCCN1CC=CC23O[C@@H]4C=CCOC(=O)[C@@H]4[C@H]2C(=O)N(CCO)[C@@H]3C1=O (stereo not given in full),-0.757,-0.312 (inactive),-0.706 (inactive),-0.179 (inactive),0.62,-0.454 (inactive),0.221,-1.45,-0.823,-0.327,1.58,0.125,0.537,0.499 (inactive),-1.25,-0.641,-1.54,-1.24,-1.58,-0.112
COCCOC(=O)N1C(=O)[C@@]2(c3cc(C#CCC(C(=O)OC)C(=O)OC)ccc31)[C@H](C(=O)N1CCc3cc(OC)c(OC)cc3C1)[C@H]1C(=O)O[C@H](c3ccccc3)[C@H](c3ccccc3)N1[C@@H]2c1ccc(O)cc1,1.54,0.215 (inactive),0.233 (inactive),0.773 (inactive),1.99,0.204 (inactive),0.0704,1.19,1.08,0.135,0.86,0.148,0.0085,1.5 (inactive),1.24,0.636,0.868,1.47,1.62,0.418
CN(C)CCCC[C@@H]1NC(=O)[C@@H]2C[C@H](C(=O)NCc3ccc(F)cc3)[C@H](c3ccc(O)cc3)N2C1=O,1.34,0.582 (inactive),-1.4 (inactive),0.0709 (inactive),2.72,-0.585 (inactive),0.164,1.9,0.968,0.364,1.56,-0.126,-0.0292,0.104 (inactive),1.47,0.941,0.176,0.0719,0.2,-1.43
C#CCN(C/C=C/c1ccccc1)[C@H](CO[Si](C)(C)C(C)(C)C)c1ccccc1,0.21,0.253 (inactive),-0.121 (inactive),0.0066 (inactive),0.433,-0.347 (inactive),-0.264,-0.0154,-0.091,-0.21,0.209,-0.454,-0.541,-0.736 (inactive),0.108,-0.871,-0.468,-0.261,-0.156,-0.0543
CCCCCCCCCCC(O)C1C=CC2C(=O)N(C)C(=O)C2N1N1CCCCC1 (stereo not given),-0.804,1.16 (inactive),-2.31 (inactive),2.18 (inactive),1.64,-1.6 (inactive),-0.118,-1.9,-1.14,-0.368,0.331,-0.267,0.598,1.53 (inactive),-1.9,-1.41,-2.01,-1.63,-1.29,1.35
CC(C)C[C@@H]1NC(=O)[C@H]2C[C@@H](C(=O)NCCCCCCNC(=O)CS)[C@@H](c3ccc(O)cc3)N2C1=O,1.54,0.107 (inactive),0.673 (inactive),0.185 (inactive),2.91,0.205 (inactive),-0.101,1.14,0.589,-0.0594,1.47,-0.0603,-0.121,-0.0594 (inactive),1.13,1.25,1.08,1.03,0.868,-1.17
C=CCC(OC(C)=O)[C@@H]1[C@@H](N(Cc2cc3ccccc3o2)C(=O)Cc2ccc(OC)cc2)c2cc(OCCCO)ccc2N1C(=O)Cc1ccc(OC)cc1 (stereo not given in full),0.0873,-0.484 (inactive),0.142 (inactive),-0.197 (inactive),0.0103,-0.847 (inactive),-0.0757,0.312,-0.293,-0.108,-0.193,-0.0082,0.246,-0.782 (inactive),0.233,-0.238,0.157,-0.0138,0.214,1.3
C=CCC(OC(C)=O)[C@@H]1[C@@H](N(Cc2ccc(-c3ccccc3)cc2)C(=O)c2ccc(-c3ccccc3)cc2)c2cc(OCCCO)ccc2N1C(=O)c1ccc2ccccc2n1 (stereo not given in full),0.474,-0.755 (inactive),-0.638 (inactive),-0.0474 (inactive),0.183,0.853 (inactive),0.121,0.408,0.361,-0.0494,0.212,0.103,0.168,-1.27 (inactive),0.46,0.213,-0.486,0.204,-0.328,1.38
